Bioassay records: PubChem, National Center for Advancing Translational Sciences (NCATS)
Most compounds without a hit are left out; they make up all but 2.1% or so of the library.
aSyn yeast inh = qHTS of alpha-syn Inhibitors; Potency, µM (top dose mostly 46.1 µM), for inactives: at the highest dose growth rescue (activation), most hits filed as activators; actives 0.14% (n = 370,000); AID 652106, 2013; Yeast expressing alpha-synuclein, growth rescue, BacTiter-Glo, 24 h; also: % of control where 0% means no effect; nearly all actives have a fitted effect of over 65% in size
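Readout is rescue of growth in alpha-synuclein-expressing yeast, so inhibitors of toxicity appear as activators. Growth after 24 hr at 30 deg C in galactose medium is quantified by luminescence.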
TSG101-PTAP inh = qHTS Assay for Iinhibitors of HIV-1 Budding by Blocking the Interaction of PTAP/TSG101. 340,000 tested, under 10 active. Fluorescence polarization, FITC-PTAP peptide / Tsg101 binding. AID 493005, 2010. Potency, µM (top dose mostly 115 µM), for the others: top-dose activity change, negative = inhibition, most hits filed as inhibitors; active = well fitted inhibition curve with a large enough effect in the main read-out, with a control signal flat, not every such curve was filed as active; inconclusive = small, poorly fitted or top-dose-only effect, or effect the other way, or a change in a side signal; inactive = no such curve, though single readings can be large or run the other way; also: % of control where 0% means no effect
Target sequence (Q99816 whole entry, looked up): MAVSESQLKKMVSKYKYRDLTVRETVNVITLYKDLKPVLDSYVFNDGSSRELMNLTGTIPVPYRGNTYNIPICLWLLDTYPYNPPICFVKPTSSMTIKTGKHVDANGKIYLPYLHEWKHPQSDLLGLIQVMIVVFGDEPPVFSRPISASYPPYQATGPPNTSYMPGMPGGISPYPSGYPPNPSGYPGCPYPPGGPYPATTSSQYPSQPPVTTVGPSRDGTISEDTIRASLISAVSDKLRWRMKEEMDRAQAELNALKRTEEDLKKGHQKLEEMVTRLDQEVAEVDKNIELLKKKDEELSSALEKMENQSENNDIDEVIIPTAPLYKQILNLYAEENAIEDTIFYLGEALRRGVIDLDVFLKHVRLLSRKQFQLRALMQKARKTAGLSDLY
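Fluorescence anisotropy tracks displacement of a FITC-tagged PTAP peptide (50 nM) from the Tsg101 binding domain (10 uM), following a 20 min room-temperature incubation at pH 7.5.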
TDP-43 yeast inh = qHTS of TDP-43 Inhibitors; actives 1.8% (n = 410,000); AID 652104, 2013; TDP-43 expressing yeast growth rescue, BacTiter-Glo, 24 h; Potency, µM (doses to about 46.1 µM), for the others: at the top dose growth rescue (activation), actives largely listed as activators; also: % of control where 0% means no effect; nearly all actives have a fitted effect of over 50% in size
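Cell-based yeast growth screen: TDP-43 expression induced in galactose, inoculum OD600=0.02 after raffinose pregrowth to mid-log. Read-out BacTiter-Glo luminescence at 24 hr, 30 deg C; inhibition of toxicity seen as signal increase.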
Abeta yeast res = qHTS for compounds that reverse cellular toxicity of Amyloid beta (A-beta) peptide in yeast: Primary Screen. yeast expressing A-beta42, growth rescue, OD600, 48 h; response scale: 0% DMSO, 100% iron-clioquinol control. Potency, µM (doses to about 46.1 µM), hits mostly activators. actives 0.063% (n = 410,000); also: nearly all actives have a fitted effect of over 55% in size
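Yeast A-beta toxicity model in growth medium with pinned compounds, 48 h at 30 C; growth read as absorbance at 600 nm. Normalized to FeCl3/clioquinol equimolar mix (positive) and DMSO (negative).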
FUS suppressor = qHTS for Suppressors of FUS Proteinopathy: Primary screen using FUS-linked yeast assay | S. cerevisiae FUS-expressing, growth rescue, OD600, 24 h | actives 0.24% (n = 390,000) | Potency, µM (highest dose often 76.6 µM), usual class: activators;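 also: plate controls were DMSO vehicle for no effect and reference control for full effect; nearly all actives have a fitted effect of over 55% in size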
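Restored growth of FUS-toxic S. cerevisiae, read as 600 nm absorbance after 24 h at 30C in galactose medium (starting OD 0.005). Controls CP55940 and DMSO.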
* marks the source's active call; other numbers are inactive results; i = inactive; u = inconclusive; x = no result given; [ ] = remark or other dose. Unless noted, calls follow the shape of the dose curve; as a rule, active = well fitted curve in the direction sought with a large enough effect; inconclusive = small, poorly fitted or top-dose-only effect, or another doubt; inactive = no such curve, though single readings can be large; an effect the other way counts as inactive or inconclusive. Potency is read from the fitted curve at half-maximal effect.

SMILES	aSyn yeast inh	TSG101-PTAP inh	TDP-43 yeast inh	Abeta yeast res	FUS suppressor
COc1cccc(/C=N/NC(=O)c2c(C)nc3ccc(Br)cn23)c1	-1%	-4%	6%	i	i
Cc1ccc(C2CC2C(=O)NNC(=S)Nc2cccc(C)c2)cc1 (centres undefined)	24%	-5%	u	i	i
CCOC(=O)c1cnc2ccc(OC)cc2c1Nc1ccc(OCc2ccccc2Cl)cc1	x	x	20µM*	i	i
CCOC(=O)[C@H]1[C@H]2COc3cc(OC)ccc3[C@@H]2N2C(=O)CN(CCc3c[nH]c4ccccc34)C(=O)[C@@]12C	0%	3%	5%	i	u
O=C(CNC(=S)NC(=O)c1cccs1)c1ccccc1	-7%	3%	21%	i	i
Cc1ccc(C2=NN(Cc3nnc(-c4ccccc4)o3)C(=O)SC2)cc1	10%	1%	18µM*	i	x
CCSc1ccc(-c2cc(NC=O)c3ncc(-c4cccc(C(=O)N(C)C)c4)n3c2)cc1	6%	x	5%	i	25µM*
CCN(CC)c1ncnc2c1ncn2[C@H]1CN(Cc2ccc(-c3ccccc3)cc2)C[C@@H](CO)O1	u	x	2%	i	28µM*
COc1ccccc1N1CCN(C(=O)COc2cccc3ccccc23)CC1	u	-1%	35µM*	i	u
CCC(C)[C@H](NS(=O)(=O)c1ccc(C)cc1)C(=O)N1CCC(C(=O)N[C@@H](Cc2ccccc2)C(=O)O)CC1 (some centres undefined)	1%	-1%	-11%	i	i
CC1=Nc2cc(C(=O)O)ccc2Sc2ccc(Br)cc21	-8%	-7%	35µM*	i	i
COc1ccc(C(=O)NC(=S)NNC(=O)c2cnccn2)cc1	u	-4%	u	i	i
CCNc1nc(NCC)nc(N(C#N)CCOc2ccccc2)n1	-5%	-3%	8%	i	i
CNc1c(C(=O)O)ccc2c1C(=O)c1ccccc1C2=O	-7%	-3%	-9%	i	i
Cc1sc2ncn(CC(=O)N3CCN(c4ccccc4)CC3)c(=O)c2c1S(=O)(=O)N1CCC(C)CC1	x	x	-1%	i	25µM*
CSc1nn(Cc2ccc(Br)cc2)c(N(C(C)=O)C(C)=O)c1S(=O)(=O)c1ccccc1	x	x	35µM*	i	i
CC(C)C[C@H](N)c1nnc(SCC(=O)Nc2ccc(Br)cc2)o1	0%	-2%	-18%	i	i
Cc1ccccc1C(=O)NNc1ncnc2c1cnn2-c1cccc(Cl)c1	x	x	17%	i	i
CN(C)c1ccc(/C=C/c2c(F)cnc3ccccc23)cc1	1%	x	x	x	x
Cc1nc(-c2ccc(S(=O)(=O)Nc3cc(F)ccc3F)cc2)co1	16%	-3%	-9%	i	i
COc1ccc(C)cc1NC(=O)CSc1ccc(-c2ccco2)nn1	1%	-5%	18µM*	i	i
O=C1CC(c2ccccc2)=Nc2ccccc2N1Cc1ccccc1	10%	0%	13µM*	i	i
Cc1ccc2c(c1)c1c(c(=O)n(-c3cccc(Cl)c3)c(=O)n1CC(=O)c1ccc(Cl)cc1)n2C	x	x	-1%	i	i
FC(F)(F)c1ccc(-c2noc(-c3ccccc3Br)n2)cc1	x	x	20%	i	i
O=C(C1CC1)N1CCN(c2nc3ccccc3s2)CC1	12%	1%	-8%	i	i
Cc1ccccc1NC(=O)Cn1c(SCC(=O)Nc2ccc(F)cc2)nc2ccccc21	x	x	13%	i	i
CCOc1cc(S(=O)(=O)NC2CCCCC2)ccc1F	5%	-8%	u	i	i
CCCCC/C=C/C1=CC(=O)C[C@H](c2ccc3c(c2)OCO3)C1	-8%	4%	24%	i	i
CCOC(=O)c1cccc(N2C(=O)c3ccccc3S2(=O)=O)c1	x	-5%	11µM*	i	i
Nc1ccc2c(c1)C(=NO)c1cc([N+](=O)[O-])ccc1-2	6.3µM*	-1%	11µM*	i	x
